Test results published in PubChem BioAssay (EPA / NIEHS).
Values joined by “and” are separate entries in the source; they are usually repeats but may differ in a detail not shown here. Equal values may be shown once. More than one record can exist for a structure, and the calls need not agree. Active and inactive are the calls of the source. Rule for the calls: active = hit-call score of the fitted dose curve at least 0.9, where 1 is the maximum; inactive = score below 0.9.

How the values were obtained:
Conditions in all cases: mRNA level, 48 h; actives raise or lower the signal
[1] = read-out: CYP2C8 (gene 1558); assay: LTEA_HepaRG_CYP2C8: Life Technologies and Expression Analysis (LTEA) Assay for CYP2C8 using HepaRG (AID 2283483)
Procedure, shortened: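 This is a transcriptional endpoint in HepaRG cultures: 48 h exposure, highest concentration 100 uM. CYP2C8 mRNA is quantified by TaqMan qRT-PCR.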

[2] = read-out: CYP2C9 (gene 1559); assay: LTEA_HepaRG_CYP2C9: Life Technologies and Expression Analysis (LTEA) Assay for CYP2C9 using HepaRG (AID 2283484)
Procedure, shortened: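 Eight-point concentration-response (highest 100 uM, half-log dilutions) in HepaRG cells for 48 h; CYP2C9 expression by qRT-PCR normalized to ACTB, GAPDH, POLR2A. Bidirectional fit, DMSO baseline.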

[3] = read-out: CYP2E1 (gene 1571); assay: LTEA_HepaRG_CYP2E1: Life Technologies and Expression Analysis (LTEA) Assay for CYP2E1 using HepaRG (AID 2283485)
Procedure, shortened: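 Readout is qRT-PCR of CYP2E1 mRNA, normalized to three housekeeping genes and fitted bidirectionally against 0.5% DMSO. HepaRG cells were dosed 48 h at eight concentrations, highest 100 uM with half-log dilutions.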

[4] = read-out: CYP4A11 (gene 1579); assay: LTEA_HepaRG_CYP4A11: Life Technologies and Expression Analysis (LTEA) Assay for CYP4A11 using HepaRG (AID 2283486)
Procedure, shortened: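 Readout is CYP4A11 transcript level by qRT-PCR, normalized to three housekeeping genes and fitted bidirectionally against 0.5% DMSO. Human HepaRG cells were treated 48 h, in duplicate, with an 8-point half-log series topping at 100 uM.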

[5] = read-out: Cytochrome P450 3A4 (Homo sapiens) (UniProt P08684); assay: LTEA_HepaRG_CYP3A4: Life Technologies and Expression Analysis (LTEA) Assay for CYP3A4 using HepaRG (AID 2283487)
Procedure, shortened: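 HepaRG, 48 h exposure, 8-pt CRC from 100 uM (half-log), 0.5% DMSO, duplicates; serum-free induction medium. Readout: CYP3A4 mRNA, qRT-PCR, ACTB/GAPDH/POLR2A normalization. Bidirectional fit vs DMSO.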

[6] = read-out: DNA damage-inducible transcript 3 (DDIT3), DDIT3 (gene 1649); assay: LTEA_HepaRG_DDIT3: Life Technologies and Expression Analysis (LTEA) Assay for DNA damage-inducible transcript 3 (DDIT3) using HepaRG (AID 2283488)
Procedure, shortened: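 Cells are human HepaRG liver cells treated for 48 h with eight half-log concentrations up to 100 uM in 0.5% DMSO. Transcript levels come from qRT-PCR normalized to three housekeeping genes, with activity fitted in both directions relative to vehicle.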

[7] = read-out: Pro-epidermal growth factor (Homo sapiens) (UniProt P01133); assay: LTEA_HepaRG_EGF: Life Technologies and Expression Analysis (LTEA) Assay for Epidermal growth factor (EGF) using HepaRG (AID 2283489)
Procedure, shortened: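 EGF transcript measured by Fluidigm TaqMan qRT-PCR with three housekeeping genes for normalization, 48 h after dosing HepaRG cultures in duplicate (top 100 uM, half-log steps, 0.5% DMSO vehicle). Gain or loss relative to DMSO fitted.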

[8] = read-out: Early growth response protein 1 (EGR1) transcription factor, EGR1 (gene 1958); assay: LTEA_HepaRG_EGR1: Life Technologies and Expression Analysis (LTEA) Assay for Early growth response protein 1 (EGR1) transcription factor using HepaRG (AID 2283490)
Procedure, shortened: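 EGR1 expression change in human HepaRG after 48 h chemical exposure, assessed by housekeeping-normalized qRT-PCR; concentration-response up to 100 uM, fitted in both directions against DMSO controls.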

[9] = read-out: Ezrin (EZR), EZR (gene 7430); assay: LTEA_HepaRG_EZR: Life Technologies and Expression Analysis (LTEA) Assay for Ezrin (EZR) using HepaRG (AID 2283491)
Procedure, shortened: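 Read-out is EZR transcript level by qRT-PCR, normalized to three housekeeping genes and fitted bidirectionally against the DMSO control. Human HepaRG cells received test chemicals for 48 h at eight half-log concentrations up to 100 uM in 0.5% DMSO.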

[10] = read-out: CYP3A5 (gene 1577); assay: LTEA_HepaRG_CYP3A5: Life Technologies and Expression Analysis (LTEA) Assay for CYP3A5 using HepaRG (AID 2283493)
Procedure, shortened: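 Human HepaRG hepatic cells receive 48 h chemical treatment at eight concentrations (half-log steps from 100 uM) in 0.5% DMSO. Expression of CYP3A5 is quantified by Fluidigm qRT-PCR and normalized to three reference genes.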

[11] = read-out: Fatty Acid-Binding Protein 1 (FABP1), FABP1 (gene 2168); assay: LTEA_HepaRG_FABP1: Life Technologies and Expression Analysis (LTEA) Assay for Fatty Acid-Binding Protein 1 (FABP1) using HepaRG (AID 2283494)
Procedure, shortened: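 Values reflect bidirectional concentration-response fitting of FABP1 mRNA change against 0.5% DMSO controls. Human HepaRG cultures received eight half-log doses (top 100 uM) for 48 h; expression quantified by TaqMan qRT-PCR with housekeeping-gene normalization.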

[12] = read-out: Cytochrome P450 7A1 (Homo sapiens) (UniProt P22680); assay: LTEA_HepaRG_CYP7A1: Life Technologies and Expression Analysis (LTEA) Assay for Cytochrome P450 7A1 (CYP7A1) using HepaRG (AID 2283496)
Procedure, shortened: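 HepaRG, 48 h exposure, 8-pt half-log series from 100 uM, 0.5% DMSO vehicle, duplicates. Readout: TaqMan qRT-PCR mRNA vs three housekeeping genes; bidirectional curve fit against DMSO baseline.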

[13] = read-out: Glutathione S-Transferase (GSTA2), GSTA2 (gene 2939); assay: LTEA_HepaRG_GSTA2: Life Technologies and Expression Analysis (LTEA) Assay for Glutathione S-Transferase (GSTA2) using HepaRG (AID 2283497)
Procedure, shortened: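 Oxidative-stress marker GSTA2 is quantified by TaqMan qRT-PCR in HepaRG cultures treated 48 h across an eight-point range to 100 uM. Expression is normalized to endogenous controls and compared with 0.5% DMSO vehicle.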

[14] = read-out: Glutamate-cysteine ligase catalytic (GCLC), GCLC (gene 2729); assay: LTEA_HepaRG_GCLC: Life Technologies and Expression Analysis (LTEA) Assay for Glutamate-cysteine ligase catalytic (GCLC) using HepaRG (AID 2283498)
Procedure, shortened: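 Oxidative-stress marker GCLC is measured as mRNA change in human HepaRG liver cells after 48 h chemical treatment in 0.5% DMSO, eight concentrations from 100 uM. Activity is fitted bidirectionally against vehicle.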

[15] = read-out: growth arrest and DNA damage 45 (GADD45G), GADD45G (gene 10912); assay: LTEA_HepaRG_GADD45G: Life Technologies and Expression Analysis (LTEA) Assay for growth arrest and DNA damage 45 (GADD45G) using HepaRG (AID 2283499)
Procedure, shortened: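 GADD45G transcript level by qRT-PCR (housekeeping-normalized: ACTB, GAPDH, POLR2A) after 48 h chemical treatment of a single HepaRG lot in serum-free induction medium; eight-point half-log series up to 100 uM in 0.5% DMSO, duplicates, up- or down-regulation scored.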

[16] = read-out: Glutamate-cysteine ligase regulatory (GCLM), GCLM (gene 2730); assay: LTEA_HepaRG_GCLM: Life Technologies and Expression Analysis (LTEA) Assay for Glutamate-cysteine ligase regulatory (GCLM) using HepaRG (AID 2283500)
Procedure, shortened: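 Endpoint is GCLM transcript level by qRT-PCR, normalized to three housekeeping genes, after 48 h chemical exposure of human HepaRG cells (0.5% DMSO vehicle, top 100 uM, half-log dilutions). Fitting was bidirectional relative to DMSO.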

[17] = read-out: Glutathione S-transferase M3 (GSTM3), GSTM3 (gene 2947); assay: LTEA_HepaRG_GSTM3: Life Technologies and Expression Analysis (LTEA) Assay for Glutathione S-transferase M3 (GSTM3) using HepaRG (AID 2283501)
Procedure, shortened: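 GSTM3 transcript levels came from Fluidigm TaqMan qRT-PCR normalized to three housekeeping genes, fitted in both directions against DMSO. HepaRG cultures received chemicals for 48 h in serum-free induction medium (0.5% DMSO), 8 half-log concentrations up to 100 uM, duplicate.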

[18] = read-out: Heat shock 70 kDa protein 1 (HSPA1A), gene 3303; assay: LTEA_HepaRG_HSPA1A: Life Technologies and Expression Analysis (LTEA) Assay for Heat shock 70 kDa protein 1 (HSPA1A) using HepaRG (AID 2283502)
Procedure, shortened: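 Cells were plated and cultured for 48 h, then switched to serum-free induction medium. Chemicals were added at eight half-log concentrations up to 100 uM for 48 h. RNA was then isolated and HSPA1A measured by qRT-PCR with bidirectional curve fitting against DMSO.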

[19] = read-out: Cytochrome P450 4A22 (Homo sapiens) (UniProt Q5TCH4); assay: LTEA_HepaRG_CYP4A22: Life Technologies and Expression Analysis (LTEA) Assay for Cytochrome P450 4A22 (CYP4A22) using HepaRG (AID 2283495)
Procedure, shortened: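 Gene expression measured by qRT-PCR against three housekeeping genes (ACTB, GAPDH, POLR2A), with gain or loss fitted relative to 0.5% DMSO vehicle. HepaRG cultures received 48 h chemical treatment, top concentration 100 uM, half-log steps, duplicate wells.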

[20] = read-out: Cytochrome P450 3A7 (Homo sapiens) (UniProt P24462); assay: LTEA_HepaRG_CYP3A7: Life Technologies and Expression Analysis (LTEA) Assay for CYP3A7 using HepaRG (AID 2283492)
Procedure, shortened: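 CYP3A7 transcript measured by qRT-PCR (ACTB, GAPDH, POLR2A normalization) after 48 h chemical exposure of HepaRG cells in duplicate. Eight half-log concentrations, maximum 100 uM, 0.5% DMSO vehicle; bidirectional curve fitting against DMSO baseline.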

Measured: AC50

Cytochrome P450 3A4 (Homo sapiens), sequence (P08684 whole entry, looked up): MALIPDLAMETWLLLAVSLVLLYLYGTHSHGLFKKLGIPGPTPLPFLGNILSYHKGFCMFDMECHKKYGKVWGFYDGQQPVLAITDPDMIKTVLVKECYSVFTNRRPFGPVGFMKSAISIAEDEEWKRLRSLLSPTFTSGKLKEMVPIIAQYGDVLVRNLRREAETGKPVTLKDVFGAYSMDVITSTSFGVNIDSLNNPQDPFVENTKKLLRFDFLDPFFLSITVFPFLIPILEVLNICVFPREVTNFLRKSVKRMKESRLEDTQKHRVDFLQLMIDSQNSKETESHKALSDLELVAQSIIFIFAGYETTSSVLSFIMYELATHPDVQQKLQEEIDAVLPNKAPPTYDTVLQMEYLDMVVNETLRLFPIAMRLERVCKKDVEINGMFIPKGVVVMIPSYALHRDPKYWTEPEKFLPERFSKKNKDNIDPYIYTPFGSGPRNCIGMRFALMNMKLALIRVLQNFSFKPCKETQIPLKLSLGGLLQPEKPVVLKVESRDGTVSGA
Cytochrome P450 3A7 (Homo sapiens), sequence (P24462 whole entry, looked up): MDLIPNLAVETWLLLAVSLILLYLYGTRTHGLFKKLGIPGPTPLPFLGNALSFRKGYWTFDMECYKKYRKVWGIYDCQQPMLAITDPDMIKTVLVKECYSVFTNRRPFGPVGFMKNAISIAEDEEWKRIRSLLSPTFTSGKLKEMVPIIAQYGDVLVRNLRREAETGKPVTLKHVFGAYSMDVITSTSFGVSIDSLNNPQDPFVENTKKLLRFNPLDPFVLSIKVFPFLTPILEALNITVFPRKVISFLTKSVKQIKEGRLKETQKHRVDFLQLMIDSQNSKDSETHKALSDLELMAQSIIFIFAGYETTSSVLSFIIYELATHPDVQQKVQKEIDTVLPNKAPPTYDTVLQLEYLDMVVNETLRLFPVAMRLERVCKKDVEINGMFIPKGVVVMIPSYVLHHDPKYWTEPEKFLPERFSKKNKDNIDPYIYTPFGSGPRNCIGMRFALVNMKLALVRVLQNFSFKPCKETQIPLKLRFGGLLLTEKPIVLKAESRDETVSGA

O=[N+]([O-])/N=C1\NCCN1Cc1ccc(Cl)nc1
active: [1] 74.1 µM | [2] 38.1 µM | [3] 34.8 µM | [7] 30.2 µM | [11] 36 µM | [12] 34.1 µM | [13] 39.9 µM | [14] 24.6 µM | [18] 25 µM
inactive: [4] | [5] | [6] | [8] | [9] | [10] | [15] | [16] | [17]

O=S1OCC2C(CO1)C1(Cl)C(Cl)=C(Cl)C2(Cl)C1(Cl)Cl (stereo not given)
inactive: [7] | [8] | [9] | [10] | [14] | [17] | [18]
active: [1] 81.1 µM | [2] 82.4 µM | [3] 55.7 µM | [4] 62.6 µM | [6] 80 µM | [11] 43.6 µM | [12] 40.4 µM | [13] 79.7 µM | [15] 88.6 µM | [16] 50 µM

N#CN
not listed: [5] | [20]
inactive: all other assays above

Cc1[nH]c(=O)n(C(C)(C)C)c(=O)c1Cl
active: [3] 37 µM | [12] 18.8 µM
not listed: [5] | [20]
inactive: all other assays above

CCc1ccc(C(=O)NN(C(=O)c2cc(C)cc(C)c2)C(C)(C)C)cc1
active: [1] 12.1 µM | [3] 42.4 µM | [4] 77.2 µM | [8] 50 µM | [11] 50 µM | [12] 4.22 µM | [18] 81.7 µM
not listed: [5] | [19] | [20]
inactive: all other assays above

O=C1c2ccccc2C(=O)N1SC(Cl)(Cl)Cl
not listed: [5] | [19] | [20]
inactive: all other assays above

CC(C)(C)C(O)/C(=C\c1ccc(Cl)cc1Cl)n1cncn1 (stereo not given)
active: [1] 3.88 µM | [3] 12.9 µM | [4] 21.9 µM | [6] 29.4 µM | [8] 33.8 µM | [9] 86.6 µM | [11] 30.5 µM | [12] 32.6 µM | [13] 27.3 µM | [14] 81.5 µM | [15] 29.5 µM | [18] 93.3 µM
inactive: [2] | [7] | [20] | [10] | [16] | [17]

O=S(=O)(O)C(F)(F)C(F)(F)C(F)(F)C(F)(F)C(F)(F)C(F)(F)C(F)(F)C(F)(F)F
active: [1] 88.2 µM and 12.1 µM and 87.9 µM | [2] 80.2 µM and 88.7 µM | [3] 61.1 µM [middle of 4 runs] | [6] 60.1 µM [middle of 4 runs] | [8] 50 µM and 7.35 µM | [9] 50 µM and 14.2 µM | [11] 94.2 µM and 77 µM | [12] 94.4 µM and 94 µM and 75.4 µM | [13] 76.5 µM [middle of 4 runs] | [15] 5.76 µM | [18] 19.9 µM
inactive: [2] | [7] | [8] | [9] | [10] | [11] | [12] | [14] | [15] | [16] | [17] | [18]

CCC(C)(C)C(=O)OC1=C(c2ccc(Cl)cc2Cl)C(=O)OC12CCCCC2
active: [3] 23.1 µM
not listed: [5] | [19] | [20]
inactive: all other assays above

Oc1cc(Cl)ccc1Oc1ccc(Cl)cc1Cl
inactive: [1] | [2] | [3] | [4] | [6] | [7] | [8] | [9] | [10] | [11] | [12] | [13] | [14] | [15] | [16] | [17] | [18]
active: [1] 86.4 µM | [2] 93.4 µM | [3] 92.2 µM | [4] 51 µM and 79.3 µM | [10] 51 µM | [11] 88.9 µM | [12] 72.8 µM | [13] 83.7 µM | [15] 51 µM | [16] 89.6 µM
